Some test systems named below: HCT-15 colon; HT29 colon; SNB-75 CNS; SNB-19 CNS; U251 CNS; PC-3 prostate; SK-MEL-5 melanoma; UACC-62 melanoma; SK-MEL-28 melanoma.
Common to all, as to assay: NCI-60 one-dose screen, 48 h (100 = growth as untreated, 0 = no growth, -100 = all killed)
Conditions in all cases: 10 µM unless noted

Each structure is given as a SMILES string. This is part of a sample that, as a whole, favours compounds with a hit. Of some 83,000 tested, about 20% had one in any assay.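 Treatment: one concentration, 48 hours, 96-well format. Scoring: percent growth, with anything below 10 considered active.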 Values without a mark were called inactive. The source made the active and inactive calls.

Take `COC(=O)[C@]12CC[C@@H](C(/C=C/c3cccnc3)=N/O)[C@@H]1[C@H]1CC[C@@H]3[C@@]4(C)CC(=C/c5cccnc5)/C(=N/O)C(C)(C)[C@@H]4CC[C@@]3(C)[C@]1(C)CC2`: the growth in the assay with HCT-15 colon is 23.4%; in the assay with HT29 colon, 32.8%; with SNB-75 CNS, 22.8%; in the assay with SNB-19 CNS, 71.9%; in the assay on U251 CNS, 52.9%; in the assay on PC-3 prostate it was 20.8%. Besides, the growth in the assay on SK-MEL-5 melanoma was -21.5% (active); with UACC-62 melanoma, 15.7%; with SK-MEL-28 melanoma, 50.8%.

As to `C[C@H]1[C@H]2C3=CC[C@@H]4[C@@]5(C)C/C(=C/c6ccco6)C(=O)C(C)(C)[C@@H]5CC[C@@]4(C)[C@]3(C)CC[C@@]2(C(=O)N2CCOCC2)CC[C@@H]1C`, the growth in the assay on HCT-15 colon was 40.2%; in the assay with HT29 colon, 28.9%; with SNB-75 CNS, 99.4%; with SNB-19 CNS it was 71.3%; in the assay with U251 CNS it was 49.1%; in the assay on PC-3 prostate it was 39.1%. The growth is 72.1% in the assay with SK-MEL-5 melanoma, 60.5% in the assay on UACC-62 melanoma and 69.7% in the assay with SK-MEL-28 melanoma.

Regarding `S=c1[nH]nc2ccccn12`, the growth was 101% in the assay with HCT-15 colon; 87.5% with HT29 colon; 88.7% in the assay with SNB-75 CNS; 110% with SNB-19 CNS; 114% in the assay on U251 CNS; 108% in the assay on PC-3 prostate. Also, the growth in the assay with SK-MEL-5 melanoma is 92.3%; in the assay on UACC-62 melanoma, 108%; in the assay with SK-MEL-28 melanoma, 109%.

With `COc1ccc(OC)c(-c2c(C#N)c(-c3ccco3)nc3c2c(-c2ccccc2)nn3-c2ccccc2)c1`, the growth is 96.9% in the assay with HCT-15 colon; 105% in the assay on HT29 colon; 84.5% in the assay with SNB-75 CNS; 93.3% with SNB-19 CNS; 103% with U251 CNS; 83.7% in the assay on PC-3 prostate. Besides, the figures for the growth with SK-MEL-5 melanoma, in the assay with UACC-62 melanoma and in the assay on SK-MEL-28 melanoma were 97%, 76.6% and 106%, respectively.

For the compound `O=C(/C=C/c1cccc(O)c1)c1ccccc1O`, the growth in the assay with HCT-15 colon is 92.9%; with HT29 colon, 87.7%; in the assay with SNB-75 CNS, 72%; with SNB-19 CNS, 90.1%; in the assay on U251 CNS, 77%; in the assay on PC-3 prostate, 83.8%. The figures for the growth in the assay with SK-MEL-5 melanoma, in the assay with UACC-62 melanoma and in the assay on SK-MEL-28 melanoma were 92.3%, 87.4% and 98.2%, respectively.

In the case of `COc1cc(-c2nc(-c3ccccc3)c(-c3ccccc3)[nH]2)cc(OC)c1O`, the growth is 11.1% in the assay with HCT-15 colon; 0.965% (active) in the assay on HT29 colon; 29.7% in the assay with SNB-75 CNS; 20.1% in the assay on SNB-19 CNS; 5.45% (active) in the assay with U251 CNS; -58.6% (active) in the assay with PC-3 prostate. The growth in the assay on SK-MEL-5 melanoma is -8.78% (active); with UACC-62 melanoma, -60.6% (active); in the assay with SK-MEL-28 melanoma, -4.06% (active).

`Nc1c(C(=O)Nc2cccc(Br)c2)sc2nc3c(cc12)C(=O)CCC3`: the growth in the assay with HCT-15 colon is 33%; in the assay with HT29 colon, 8.17% (active); in the assay with SNB-75 CNS, -4.52% (active); in the assay on SNB-19 CNS, 32.7%; in the assay on U251 CNS, 37.7%; with PC-3 prostate, 14.3%. The growth in the assay on SK-MEL-5 melanoma was 20.5%; in the assay with UACC-62 melanoma, 35.3%; in the assay on SK-MEL-28 melanoma, 48.3%.

For the compound `Cn1cc(-c2csc(-c3cn(C(=O)OC(C)(C)C)c4ccc(Br)cc34)n2)c2cccnc21`, the growth was 93.4% in the assay with HCT-15 colon; 93.4% in the assay on HT29 colon; 78.9% with SNB-75 CNS; 93.2% in the assay on SNB-19 CNS; 87.4% with U251 CNS; 87.5% with PC-3 prostate. For the same compound, the growth is 97% in the assay with SK-MEL-5 melanoma, 91% with UACC-62 melanoma and 108% in the assay with SK-MEL-28 melanoma.

Take `N#Cc1c(-c2ccc(O)cc2)c2c(N)nn(-c3ccccc3)c2[nH]c1=O`: the growth in the assay on HCT-15 colon is 109%; in the assay with HT29 colon, 111%; in the assay with SNB-75 CNS it was 104%; in the assay with SNB-19 CNS, 99.8%; with U251 CNS it was 103%; in the assay on PC-3 prostate, 102%. For the same compound, the growth in the assay with SK-MEL-5 melanoma was 98%; with UACC-62 melanoma, 96%; in the assay with SK-MEL-28 melanoma, 109%.

`Cc1ccc2[nH]cc(-c3nc(-c4cn(C)c5ncccc45)cs3)c2c1`: the growth in the assay on HCT-15 colon is 83%; in the assay on HT29 colon, 74.6%; in the assay on SNB-75 CNS, 85%; with SNB-19 CNS, 109%; in the assay with U251 CNS, 94.8%; with PC-3 prostate it was 57%. Also, the results for the growth in the assay on SK-MEL-5 melanoma, with UACC-62 melanoma and in the assay on SK-MEL-28 melanoma were 76.9%, 79.3% and 90.6%, respectively.

Turning to `COc1ccc(CCN2C(=O)C(C)(C)SC2=S)cc1OC`, the growth in the assay with HCT-15 colon was 101%; in the assay on HT29 colon, 105%; with SNB-75 CNS it was 76.8%; in the assay with SNB-19 CNS it was 96.4%; with U251 CNS, 100%; in the assay with PC-3 prostate it was 98.4%. For the same compound, the growth in the assay with SK-MEL-5 melanoma is 99.5%; with UACC-62 melanoma, 92.7%; with SK-MEL-28 melanoma, 102%.

On to `C=C(C)[C@@H]1CC[C@]2(C(=O)N3CCCNCC3)CC[C@]3(C)[C@H](CC[C@@H]4[C@@]5(C)CCC(=O)C(C)(C)[C@@H]5CC[C@]43C)[C@@H]12`, for which the growth is 84.1% in the assay with HCT-15 colon; 61% in the assay with HT29 colon; 56.9% in the assay with SNB-75 CNS; 91.2% with SNB-19 CNS; 78% with U251 CNS; 78.3% with PC-3 prostate. Moreover, the growth was 94.1% in the assay on SK-MEL-5 melanoma, 99.1% in the assay with UACC-62 melanoma and 103% with SK-MEL-28 melanoma.

With `COc1cnc2c(c1)C(=O)c1c-2n(CCCN2CCN(CCO)CC2)c(=O)c2cc([N+](=O)[O-])ccc12`, the growth was -26.3% (active) in the assay with HCT-15 colon; -85.7% (active) with HT29 colon; 73.1% in the assay on SNB-75 CNS; -1.88% (active) with SNB-19 CNS; -84.2% (active) in the assay with U251 CNS; 44.4% with PC-3 prostate. Besides, the growth with SK-MEL-5 melanoma was 53.9%; in the assay on UACC-62 melanoma, 37.8%; in the assay with SK-MEL-28 melanoma, 102%.
